From PubChem BioAssay
In the library only some 4.7% were active in any assay of this set; here they are far more common.
TRHR enhancer = qHTS for Small Molecule Agonists and Allosteric Enhancers of Human TRH Receptor: Primary Screen for Enhancers; Thyrotropin-releasing hormone receptor (Homo sapiens), P34981; TRHR cells, fluo-8 calcium fluorescence, EC20 TRH enhancement; enhancement, % at 2 µM; 360,000 compounds, 0.66% hits; AID 493056, 2011; in the data active = enhancement above about 30%; note: 0% is about no effect
Target sequence (P34981 whole entry, looked up): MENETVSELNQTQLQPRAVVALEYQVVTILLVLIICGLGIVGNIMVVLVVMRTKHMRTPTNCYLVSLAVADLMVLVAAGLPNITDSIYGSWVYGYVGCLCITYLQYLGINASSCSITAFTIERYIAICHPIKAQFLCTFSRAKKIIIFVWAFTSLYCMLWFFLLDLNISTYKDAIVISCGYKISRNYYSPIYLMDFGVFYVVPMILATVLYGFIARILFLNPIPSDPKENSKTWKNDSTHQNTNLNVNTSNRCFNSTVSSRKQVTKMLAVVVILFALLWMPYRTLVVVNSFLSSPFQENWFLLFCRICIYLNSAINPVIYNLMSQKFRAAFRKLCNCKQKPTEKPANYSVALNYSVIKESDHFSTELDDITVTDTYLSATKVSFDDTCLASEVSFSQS
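TRHR-expressing cells loaded with fluo-8 calcium dye were read kinetically (ex 480/em 530) during compound addition, then stimulated with an EC20 of TRH (10 nM final). Enhancement of the Gq-mediated intracellular calcium response was scored.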
D1 PAM = Potentiators of Human D1 Dopamine Receptor: qHTS; D(1A) dopamine receptor (Homo sapiens), P21728; HEK293 TREx D1 cells, calcium flux, dopamine EC20 potentiation; potentiation, % at 10 µM; 360,000 compounds, 0.036% hits; in the data active = potentiation above about 30%; note: 0% is about no effect
D1 ag = Allosteric Agonists of the Human D1 Dopamine Receptor: qHTS; D(1A) dopamine receptor (Homo sapiens), P21728; HEK293 T-REx D1 cells, calcium flux, agonist mode; activation, % at 2 µM; 360,000 compounds, 1% hits; note: 0% is about no effect
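Inducible HEK293 T-REx D1 cells, force-coupled to calcium signalling, were plated at 4000 cells/well with tetracycline and held overnight at 30 C. After no-wash calcium dye loading, compound-evoked calcium rise over 180 s flagged agonists.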
TRHR agonist = qHTS for Small Molecule Agonists and Allosteric Enhancers of Human TRH Receptor: Primary Screen for Agonists; TRHR cells, calcium flux fluo-8, FDSS agonist mode; activation, % at 2 µM; 360,000 compounds, 0.18% hits; AID 493084, 2011; note: 0% is about no effect
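Steps: seed TRHR cells overnight; add fluo-8 no-wash Ca dye, RT 30 min–1.5 h; record 10 s baseline; pin-transfer compounds; monitor fluorescence 1 cycle/s for the agonist window. Calcium increases flag candidate agonists.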
D1 antagonist = Antagonist of Human D 1 Dopamine Receptor: qHTS; HEK293 TREx D1 cells, calcium flux, dopamine EC80; stronger effect = lower value; activity change, negative = inhibition, % at 10 µM; 360,000 compounds, 3.2% hits; in the data active = activity change below about -30%; note: % is set by controls: 0 for no effect and ±100 for the full control effect
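Inducible Hek293 Trex D1 cells (tetracycline, overnight, 30 C). Calcium dye 30–90 min RT. Antagonist mode: EC80 dopamine added after 180 s compound read.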
An asterisk follows results filed as active; . = no result shown. Cut-off read from the data, not from the text of the source, unless noted: active = activation above about 30%; inactive = the rest.

SMILES	TRHR enhancer	D1 PAM	D1 ag	TRHR agonist	D1 antagonist
CC1(c2ccc(OC(F)F)cc2)NC(=O)N(CC(=O)Nc2ccc3[nH]c(=O)[nH]c3c2)C1=O (configuration not stated)	-1	-3	2	0	5
O=C(CSc1nncn1-c1ccccc1)Nc1ccccc1F	1	-1	3	-2	-3
CN(c1ccc(OCc2ccc([N+](=O)[O-])cc2)cc1)S(=O)(=O)c1ccccc1	-4	.	22	2	-11
O=C(CCNC(=O)c1ccco1)Nc1cccc(Br)c1	-4	-2	2	0	-30*
COc1ccc(CNS(=O)(=O)c2ccc(F)c(C(=O)Nc3ccccc3OC)c2)cc1	-4	-7	3	-1	-37*
CCOC(=O)[C@@H]1[C@H]2COc3cc(OC)ccc3[C@H]2N2C(=O)N(c3ccc(F)cc3)C(=O)[C@@]12C	5	1	4	1	3
COCCCn1nnnc1SCC(=O)Nc1nc2ccccc2s1	1	-4	2	0	-12
Cc1ccc(NC(=S)NCc2ccccc2)cc1[N+](=O)[O-]	-6	-8	23	1	-21
COc1cc2nc(CN3CCN(S(=O)(=O)c4c(F)cccc4F)CC3)[nH]c(=O)c2cc1OC	-2	.	5	0	-32*
CCOC(=O)c1cc(OC(=O)c2cccnc2)n(-c2ccccc2)n1	0	6	0	0	-39*
COc1ccc(NC(=O)C(OC(=O)CNC(=O)c2ccccc2)c2ccccc2)cc1Cl (configuration not stated)	-2	3	3	-3	12
CC(C)c1ccc(Nc2cc(C(=O)NCc3cccs3)c3ccccc3n2)cc1	2	0	2	2	-9
Cc1ccc(N2CC(C)Cn3c2nc2c3c(=O)[nH]c(=O)n2C)cc1C (configuration not stated)	-6	1	5	-1	14
CCN(CC)CCNc1nc(C(F)(F)F)nc2c1nnn2Cc1ccccc1	5	-1	10	1	-92*
Cc1ccc(-c2cc(C(=O)N3CCCCCC3)no2)cc1	5	7	5	0	-1
COc1ccc(NC(=O)COc2nsnc2N2CCCCC2)cc1	0	0	4	0	-34*
Cc1cccc(NC(=O)c2ccc3snnc3c2)c1C	10	4	-1	0	2
COc1ccc(C2=CC(=O)C[C@H](c3ccc(OC)cc3)C2)cc1	4	-3	6	0	-37*
CCOC(=O)c1c(C)[nH]c(C(=O)N(C)Cc2cccc(OC)c2OC)c1C	4	-7	38*	-1	2
Oc1c(Br)cc(Br)cc1-c1nc2ccccc2s1	-2	-1	3	-1	-30*
CN1CCN(C(=O)c2ccccc2NC(=O)c2ccccc2)CC1	0	4	1	1	4
O=C(CCN1CCN(c2ccc(F)cc2)CC1)Nc1ccccc1F	1	5	3	0	7
Cc1cccc(N2C(=O)C(CC(=O)Nc3ccc(Cl)cc3)N(Cc3ccco3)C2=O)c1 (configuration not stated)	-3	-1	-1	0	-2
COc1ccc(C2/C(=C(/O)c3ccc4c(c3)CC(C)O4)C(=O)C(=O)N2Cc2cccnc2)cc1 (configuration not stated)	14	2	0	0	-42*
Cc1[nH]nc2nc3c(c(OC(=O)c4ccccc4)c12)c(=O)n(C)c(=O)n3C	7	.	-1	0	-39*
SMILES	TRHR enhancer	D1 PAM	D1 ag	TRHR agonist	D1 antagonist
Cc1ccc([N+](=O)[O-])cc1NC(=O)CCSc1ccc(Cl)cc1	-5	-9	34*	-2	-42*
CCOC(=O)CN1C(=O)NC(C)(c2ccc(OC(F)F)cc2)C1=O (configuration not stated)	18	6	15	3	-2
COc1ccc(C(=O)Nc2ccc3nc(SCC(=O)N(C)c4ccccc4)sc3c2)cc1	-2	4	32*	-1	-3
COc1ccc(NC(=O)CN2C(=O)COc3ccc(S(=O)(=O)NC4CCCC4)cc32)cc1OC	4	6	-2	0	-6
O=C(/C=C/c1cccc([N+](=O)[O-])c1)c1cccs1	0	-8	0	0	7
CCn1cc(C(=O)N(C)c2cc(C)ccc2C)c2cc(OC)c(OC)cc2c1=O	6	3	2	-1	-34*
CCCCOc1ccc(Cn2c(=O)oc3ccc(C)cc32)cc1	-2	-8	12	3	-79*
CCN(CC(=O)Nc1cc(Cl)ccc1C)C(=O)c1ccc(N2CCCC2=O)cc1	0	-3	3	0	1
COc1cc(/C=N\NC(=O)CC#N)ccc1OC/C=C/c1ccccc1	-9	-9	-1	0	-38*
COCC(C)NC(=O)CCc1nnc(C2(c3ccc(Cl)cc3)CCC2)o1 (configuration not stated)	1	-6	0	0	-51*
Cc1csc(C2=C(O)CN(CCc3ccccc3)C2=N)n1	3	-10	0	0	-40*
COc1cccc(C(=O)N2CCC(C(=O)Nc3cccc(Cl)c3)CC2)c1	3	-2	2	-1	1
COc1cccc(NC(=O)N2CCCC2C(=O)NC23CC4CC(CC(C4)C2)C3)c1 (configuration not stated)	9	-5	1	0	-5
CCCN(C(=O)c1cccs1)c1c(N)n(Cc2ccccc2)c(=O)[nH]c1=O	0	4	0	0	25
